Shown are actives, neighbours in structure and some others; about 18% of the full set was active somewhere.
DT40 TDP1 no CPT: qHTS for Inhibitors of human tyrosyl-DNA phosphodiesterase 1 (TDP1): qHTS in cells in absence of CPT | DT40 Tdp1-/- hTDP1 cells, no CPT, ATP luminescence, 48 h | 420,000 compounds, 15% hits | Potency, µM (titrated, usually from 46.2 µM), for the others: at the highest dose activity change, negative = growth inhibition, actives largely listed as inhibitors; note: potency is the fitted concentration of half-maximal effect; % is set by controls: 0 for no effect and ±100 for the full control effect; nearly all actives have a fitted effect of over 55% in size
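Luminescent ATP content (CellTiter-Glo) served as the growth readout. Knockout chicken DT40 cells expressing human TDP1 were exposed to compounds without camptothecin for a minimum 48 hr at 37 °C.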
TDP1 cell CPT: DT40-hTDP1 cell growth loss with CPT | 420,000 compounds, 12% hits | chicken DT40 Tdp1-/-;hTDP1 cells + 20 nM CPT, ATP luminescence, 48 h | Potency, µM (doses to about 46.2 µM), without a hit: at the top dose activity change, negative = growth inhibition, hits mostly inhibitors | AID 686979; note: potency is the fitted concentration of half-maximal effect; % is set by controls: 0 for no effect and ±100 for the full control effect; nearly all actives have a fitted effect of over 55% in size
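Chicken DT40 Tdp1-/- cells stably complemented with human TDP1 were seeded at 400 cells/well in medium containing 20 nM camptothecin, exposed to pin-transferred compounds, and grown at 37 °C for at least 48 hr. Viability was read as ATP luminescence.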
TGFb SMAD3 inh: TGF-b pathway inhibition; HepG2 CAGA-GFP TGF-b/SMAD3 reporter, GFP fluorescence, 18 h; TGF-beta stimulated, 500 pg/mL final; Potency, µM (top dose mostly 46.1 µM), for inactives: at the highest dose activity, negative = inhibition, actives largely listed as inhibitors; 410,000 compounds, 1.2% hits; note: potency is the fitted concentration of half-maximal effect; % is set by controls: 0 for no effect and ±100 for the full control effect; nearly all actives have a fitted effect of over 65% in size
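Inhibition of TGF-beta-driven CAGA-GFP reporter expression in HEPG2 cells is measured by cellular GFP fluorescence after 18 h stimulation with 500 pg/mL recombinant TGF-beta in 1% FBS medium at 37 degrees C.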
TDP1 block: inhibitors of human tyrosyl-DNA phosphodiesterase TDP1; Potency, µM (titrated, usually from 130 µM), inactives show at the top dose activity change, negative = inhibition, actives largely listed as inhibitors; recombinant TDP1, AlphaScreen DNA substrate cleavage; 350,000 compounds, 0.28% hits; AID 485290; note: potency is the fitted concentration of half-maximal effect; % is set by controls: 0 for no effect and ±100 for the full control effect; nearly all actives have a fitted effect of over 40% in size
Target sequence (Q9NUW8 whole entry, looked up): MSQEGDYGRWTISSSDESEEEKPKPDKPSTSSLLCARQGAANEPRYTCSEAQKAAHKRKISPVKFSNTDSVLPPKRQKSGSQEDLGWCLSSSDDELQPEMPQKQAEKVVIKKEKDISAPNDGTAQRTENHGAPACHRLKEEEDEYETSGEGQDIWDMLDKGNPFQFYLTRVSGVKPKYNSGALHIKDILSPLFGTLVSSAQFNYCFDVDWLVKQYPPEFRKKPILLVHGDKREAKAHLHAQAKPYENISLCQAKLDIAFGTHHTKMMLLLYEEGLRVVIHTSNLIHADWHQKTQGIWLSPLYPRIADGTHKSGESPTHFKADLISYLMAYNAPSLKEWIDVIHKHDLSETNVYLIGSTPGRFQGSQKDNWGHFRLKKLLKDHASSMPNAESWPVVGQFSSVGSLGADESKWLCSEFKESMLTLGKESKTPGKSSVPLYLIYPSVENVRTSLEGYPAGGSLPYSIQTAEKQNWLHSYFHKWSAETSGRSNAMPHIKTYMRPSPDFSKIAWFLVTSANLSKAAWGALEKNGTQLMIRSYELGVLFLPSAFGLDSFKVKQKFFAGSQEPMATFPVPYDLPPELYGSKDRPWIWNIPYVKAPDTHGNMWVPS
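Recombinant E. coli-expressed Tdp1 (1 nM) preincubated with compound 15 min at RT, then 5'-biotin/3'-phosphotyrosine-FITC DNA substrate (15 nM) added for 5 min. AlphaScreen beads (10 ug/ml) added, 10 min RT; tyrosine-FITC cleavage read as signal loss.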
HepG2 tox: HepG2 cytotoxicity, counter-screen for TGF-b inhibitors; Potency, µM (doses to about 46.1 µM), without a hit: at the top dose activity change, negative = cytotoxicity, hits mostly cytotoxic; 410,000 compounds, 0.76% hits; HepG2 CAGA-GFP viability, ATP luminescence, 18 h; note: potency is the fitted concentration of half-maximal effect
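CellTiter-Glo luminescence gave cytotoxicity after 18 hours at 37 degrees C. The cells were HepG2 CAGA-GFP in 1% FBS DMEM, stimulated with 500 pg/mL TGF-beta after compound addition. %Activity was normalised to no-cell wells (complete cell-killing) and DMSO (no toxicity), and curves were fitted and classified.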
IL-1B inflam inh: inhibitors of inflammasome signaling (IL-1 beta secretion) | THP-1 LPS/ATP IL-1B secretion, AlphaLISA, 16 h; active compounds read low | activity change, % at 57.5 µM | 360,000 compounds, 4.7% hits | AID 743279; in the data active = activity change below about -50%; inconclusive = mostly about -30% to -49%; note: % is set by controls: 0 for no effect and ±100 for the full control effect
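THP-1 cells pretreated 1 hr with compounds (up to 57.5 uM final), then stimulated with LPS (250 ng/mL final) plus ATP (1.25 mM final); secreted IL-1B measured by AlphaLISA after 16 hr, decreased signal indicating inhibition.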
The depositor's hits bear a star; i = inactive; ? = inconclusive; · = no result shown; ! = not confirmed by another sample; [ ] = remark or other dose. Unless noted, calls come from the whole dose curve; as a rule, active = well fitted curve in the direction sought with a large enough effect; inconclusive = small, poorly fitted or top-dose-only effect, or another doubt; inactive = no such curve, though single readings can be large; an effect the other way counts as inactive or inconclusive.

SMILES	DT40 TDP1 no CPT	TDP1 cell CPT	TGFb SMAD3 inh	TDP1 block	HepG2 tox	IL-1B inflam inh
Nc1ccc(/C=C/c2ccc3ncccc3c2)cc1	?	?	?	·	7.1µM*!	?
COc1ccc(-c2ccc(N3C(c4cc(OC)cc(OC)c4)=Cc4ccc(OC)cc4C3CC(C)=O)cc2)cc1 (configuration not stated)	6.5µM*	5.2µM*	·	·	·	15
CCCCN(C)Cc1c(O)ccc2c(-c3ccccc3)cc(=O)oc12	15µM*	?	-23%	3%	-22%	?
COC(=O)c1ccccc1NC(=O)Nc1cc(C(C)(C)C)on1	5%	7%	-5%	3%	-6%	0
CCCCC(=O)Nc1nc(C)c(-c2csc(Nc3cc(OC)ccc3OC)n2)s1	?	6.5µM*	-11%	9%	-12%	-25
COc1ccccc1/C=C/CN1CCNC(=O)C1CC(=O)NCCc1cnccn1 (configuration not stated)	-6%	-1%	-1%	3%	-6%	i
CCN(CC)S(=O)(=O)c1cc(C(=O)Oc2cccc(-c3cnc4ccccc4n3)c2)ccc1Br	18µM*	?	-14%	5%	7%	15
Cc1ccc(NS(=O)(=O)c2ccc3[nH]c4c(c3c2)CCCC4)c(C)c1	?	?	?	7%	-99%	·
O=C(CSc1nnnn1-c1cccc(F)c1)NC1CCCCC1	-8%	-2%	-5%	-2%[56.1 µM]	8%	-3
O=S(=O)(c1cccs1)N1CCN(c2ccnc3cc(Cl)ccc23)CC1	23µM*	13µM*	?	3%	-15%	·
CCOC(=O)CSc1nc(Cc2ccccc2)nc2ccccc12	?	-20%	-10%	-6%	-8%	-1
CN(Cc1ccc(Cl)cc1)C(=O)CNC(=O)C12CC3CC(CC(C3)C1)C2	?	18µM*	11%	1%	-12%	-7
CC(=O)Nc1cccc(NC(=O)Cc2nc(-c3ccccc3)sc2-c2ccc(C)cc2)c1	?	?	?	8%	-18%	0
CC(=O)N1c2ccc(S(=O)(=O)NCCC(=O)N3CCC(C)CC3)cc2CC1C (configuration not stated)	-18%	?	11%	1%	-32%	16
O=C(NNc1ncc(C(F)(F)F)cc1Cl)c1c(Cl)cccc1Cl	4.1µM*	4.1µM*	?	13%	-14%	19
CCOc1cc(-c2sc(Nc3cc(C)ccc3OC)n[n+]2-c2ccccc2)ccc1OC	16µM*	15µM*	-23%	·	-6%	3
Cc1cccc(N(C)S(=O)(=O)c2c(C(=O)N3CCCCCC3)c(C)n(C)c2C)c1	21µM*	16µM*	-1%	7%	-9%	·
CCOC(=O)Nc1ccc2c3c(cccc13)-c1ccccc1-2	21µM*	18µM*	46%	·	-32%	25
COc1ccccc1-c1noc(CCC(=O)N2CCN(c3cc(C)ccc3C)CC2)n1	15µM*	?	?	2%[56.1 µM]	4%	14
CCOC(=O)C1=C(COC(=O)COc2ccc(C#N)cc2)NC(=O)NC1C (configuration not stated)	16µM*	9%	3%	-1%	9%	i
CC12CC[C@@](C(=O)O)(C(=O)C1=O)C2(C)C	4%[9.04 µM]	20%[9.04 µM]	·	6%	·	·
CCOc1cc(/C=N/O)ccc1OCc1ccc([N+](=O)[O-])cc1	-29%	?	10%	6%	-10%	5
CCOc1ccc(C(c2c(NC(=O)c3ccccc3)sc(C)c2C)N2CCN(CCO)CC2)cc1 (configuration not stated)	18µM*	21µM*	?	-3%	11µM*	-67*
O=C(NNC(=O)OCc1ccccc1)OCc1ccccc1	-9%	-2%	15%	·	2%	-7
CCCOc1ccc(/C=C/c2[nH]c(=O)[nH]c(=O)c2[N+](=O)[O-])cc1OCC	4%	27%	10%	·	-12%	-5
SMILES	DT40 TDP1 no CPT	TDP1 cell CPT	TGFb SMAD3 inh	TDP1 block	HepG2 tox	IL-1B inflam inh
CCOc1cccc2cc(C(=O)NCc3ccc(F)cc3)c(=N)oc12	23µM*	?	1%	2%[56.1 µM]	4%	-6
CCOc1ccc(NS(=O)(=O)c2csc(C(N)=O)c2)cc1	?	?	-25%	·	-23%	-17
CN(Cc1ccccc1)C(=O)COC(=O)CN1C(=O)c2ccccc2C1=O	18%	-12%	11%	-1%	0%	-2
CN1CCN(S(=O)(=O)c2cccc(C#N)c2)C(c2ccccc2)C1 (configuration not stated)	-1%	-6%	0%	-6%	-14%	-13
Nc1ccc2ncccc2c1	-13%	-17%	-5%	0%	-36%	3
Cc1ccc(S(=O)(=O)NCC2CCC(C(=O)NCCc3ccccc3)CC2)cc1 (configuration not stated)	-16%	-11%	?	6%	-11%	·
CC[C@@H]1C(c2cccc(Cl)c2)=NN(c2ccc(Br)cc2)[C@H]1C(=O)N1CCOC1=O	?	?	?	-17%[56.1 µM]	-44%	-66*
Cc1ccc(-c2cc(C(=O)N/N=C/C=C/c3ccccc3)n[nH]2)s1	?	16µM*	-8%	8%	-30%	-7
Cn1c(/C=N/n2cnnc2)nc2ccccc21	-13%	-15%	9%	3%	-2%	35

Source: PubChem BioAssay
